From PubChem BioAssay (Tox21) come the findings set out here.

Inconclusive results are not listed. Unmarked numbers belong to inactive results. Activity calls are given as the source filed them. Unless noted, calls follow the shape of the dose curve; as a rule, active = well fitted curve in the direction sought with a large enough effect in the repeat runs; inconclusive = weak or mixed curves; inactive = no such curve, though single readings can be large; an effect the other way counts as inactive or inconclusive.

Assay [1] in a line: qHTS assay to identify small molecule antagonists of the thyroid receptor (TR) signaling pathway - cell viability counter screen (AID 743064). Also: nearly all actives have a fitted effect of over 50% in size. Also: potency is read from the fitted curve at half-maximal effect. An outline of the steps: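 Same-well viability check: GH3.TRE-Luc cells stimulated with 1 nM T3 alongside test compound for 23.5 h, followed by CellTiter-Fluor fluorescence.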
Assay [2] is described as follows: qHTS assay to identify small molecule antagonists of the thyroid receptor (TR) signaling pathway (AID 743065). Also: nearly all actives have a fitted effect of over 55% in size. Also: potency is read from the fitted curve at half-maximal effect. An outline of the steps:
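GH3.TRE-Luc rat pituitary cells (two TREs driving luciferase) were dosed with compound, then stimulated with 1 nM T3 (final) for 23.5 h at 37 C. ONE-Glo luminescence was the read-out, with CellTiter-Fluor fluorescence as the cytotoxicity counter-screen.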

Assay [3] concerns thyroid hormone receptor (rat, GH3 cells). Nature of the assay: qHTS assay to identify small molecule agonists of the thyroid receptor (TR) signaling pathway (AID 743066; calls by dose curve).
The target in assay [4] is Estrogen receptor (Homo sapiens) (UniProt P03372). Nature of the assay: qHTS assay to identify small molecule antagonists of the estrogen receptor alpha (ER-alpha) signaling pathway (AID 743069; active = well fitted curve in the direction sought with a large enough effect in the signal ratio in the repeat runs, not every such curve was filed as active; the % refers to the signal ratio). An outline of the steps: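 In this cell-based reporter format, GripTite HEK293 cells harbouring ER-alpha-UAS-bla were grown overnight with 2% charcoal-stripped FBS, dosed with DMSO-dissolved compounds, then challenged with 17beta-estradiol. After 18 hr at 37C, beta-lactamase activity was detected by FRET fluorescence.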

Assay [5] has the same target. Nature of the assay: qHTS assay to identify small molecule agonists of the estrogen receptor alpha (ER-alpha) signaling pathway (AID 743075; calls by dose curve).
Assay [6] has the same target. Nature of the assay: qHTS assay to identify small molecule agonists of the estrogen receptor alpha (ER-alpha) signaling pathway using the BG1 cell line (AID 743079). Also: nearly all actives have a fitted effect of over 20% in size.
Assay [7] is described as follows: qHTS assay to identify small molecule antagonists of the estrogen receptor alpha (ER-alpha) signaling pathway using the BG1 cell line (AID 743080; calls by dose curve;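 also: BG1 cells stimulated with 17beta-estradiol alongside compound; series mostly up to about 70 µM; nearly all actives have a fitted effect of over 25% in size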). An outline of the steps: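 After 5 days in phenol-red-free 10% charcoal-stripped FBS medium, BG1-Luc-4E2 cells were seeded, left 24 h at 37 C, co-treated with compounds and 17beta-estradiol for 21.5 h, then assayed for viability and luciferase.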
In general terms: qHTS replaces the single test concentration by a dilution series.

Assay [8] can be described thus: qHTS assay to identify small molecule antagonists of the estrogen receptor alpha (ER-alpha) signaling pathway using the BG1 cell line - cell viability counter screen (AID 743081).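 Also: compound given together with 17beta-estradiol as the ER stimulus; series mostly up to about 70 µM; nearly all actives have a fitted effect of over 45% in size.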
The target in another assay is Aromatase (Homo sapiens) (UniProt P11511). Nature of the assay: qHTS assay to identify aromatase inhibitors (AID 743083). Also: series mostly up to about 70 µM; nearly all actives have a fitted effect of over 55% in size.
Assay [9] is described as follows: qHTS assay to identify aromatase inhibitors - cell viability counter screen (AID 743084).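 Also: cells stimulated with testosterone during compound exposure; nearly all actives have a fitted effect of over 55% in size.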
Assay [10] is described as follows: qHTS assay to identify small molecule that activate the aryl hydrocarbon receptor (AhR) signaling pathway - cell viability counter screen (AID 743086).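 Also: HepG2 liver cells carrying the AhR DRE luciferase reporter; series mostly up to about 70 µM; nearly all actives have a fitted effect of over 45% in size.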 The gist of the method:
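HepG2-AhR-luc (HG2L7.5c1) cells, 4000/well, treated 24 h at 37 C with compound; viability measured as CellTiter-Fluor fluorescence after 30 min in the same wells as the luciferase read.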

In assay [11] the target is Peroxisome proliferator-activated receptor gamma (Homo sapiens) (UniProt P37231). Nature of the assay: qHTS assay to identify small molecule agonists of the peroxisome proliferator-activated receptor gamma (PPARg) signaling pathway (AID 743094; active = well fitted activation curve with a large enough effect in the signal ratio in the repeat runs, not every such curve was filed as active; the % refers to the signal ratio). An outline of the steps: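 Cells from the PPARg UAS-bla HEK293H line are plated and incubated 5 h at 37C. Compounds in DMSO are pinned in and left 17 h at 37C. LiveBLAzer B/G substrate is then added for 1 h at room temperature before fluorescence is measured.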

For assay [12] the target is unchanged. Nature of the assay: qHTS assay to identify small molecule antagonists of the peroxisome proliferator-activated receptor gamma (PPARg) signaling pathway (AID 743191; calls by dose curve; also: series mostly up to about 63 µM; nearly all actives have a fitted effect of over 30% in size). An outline of the steps:
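GeneBLAzer PPARg UAS-bla HEK293H cells, 5 h post-plating, exposed to compounds 17 h at 37C. LiveBLAzer B/G FRET substrate added for 1 h at room temperature; beta-lactamase reporter read by fluorescence intensity.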

The nature of assay [13]: qHTS assay to identify small molecule antagonists of the peroxisome proliferator-activated receptor gamma (PPARg) signaling pathway - cell viability counter screen (AID 743194). Also: nearly all actives have a fitted effect of over 55% in size. An outline of the steps: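 Cytotoxicity counter screen in PPARg-bla HEK293H cells, same wells as reporter assay. Compounds plus 50 nM rosiglitazone (final) for 17 h at 37 C, then viability read by CellTiter-Glo luminescence.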

Assay [14] can be described thus: qHTS assay for small molecule agonists of the antioxidant response element (ARE) signaling pathway (AID 743202; active = well fitted activation curve with a large enough effect in the signal ratio in the repeat runs, not every such curve was filed as active; the % refers to the signal ratio). The gist of the method:
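HepG2 ARE-bla cells; 16 h treatment at 37 C; FRET-based beta-lactamase fluorescence read after 2 h substrate incubation at room temperature.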

Assay [15] is described as follows: qHTS assay for small molecule agonists of the antioxidant response element (ARE) signaling pathway - cell viability counter screen (AID 743203; calls by dose curve; also: nearly all actives have a fitted effect of over 55% in size). An outline of the steps: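 Cytotoxicity was tested in parallel with the ARE reporter screen. ARE-bla HepG2 cells were exposed to compounds for 16 hrs, and viability was taken from CellTiter-Glo luminescence.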
The nature of assay [16]: qHTS assay for small molecule activators of the heat shock response signaling pathway - cell viability counter screen (AID 743209). Also: nearly all actives have a fitted effect of over 50% in size. The gist of the method:
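Cytotoxicity counter screen run in parallel with the HSE beta-lactamase reporter, using the same wells. HeLa HSE-bla cells received compound for 5 h at 37 C; ATP-based CellTiter-Glo luminescence was measured after 30 min at room temperature.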

Assay [17] in a line: qHTS assay to identify small molecule antagonists of the estrogen receptor alpha (ER-alpha) signaling pathway - cell viability counter screen (AID 743074; calls by dose curve; also: nearly all actives have a fitted effect of over 45% in size).
Assay [18] deals with Aryl hydrocarbon receptor (Homo sapiens) (UniProt P35869). Nature of the assay: qHTS assay to identify small molecule that activate the aryl hydrocarbon receptor (AhR) signaling pathway (AID 743085).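 Also: HG2L7.5c1 human HepG2 liver cells with stably integrated DRE-driven firefly reporter; series mostly up to about 70 µM; nearly all actives have a fitted effect of over 15% in size.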 The gist of the method:
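Reporter assay in engineered HepG2 line HG2L7.5c1, whose plasmid carries twenty dioxin responsive elements upstream of firefly luciferase. Treatment lasted 24 h at 37C; ONE-Glo luminescence gauged induction.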

Assay [19] is described as follows: qHTS assay for small molecule activators of the heat shock response signaling pathway (AID 743210; active = well fitted activation curve with a large enough effect in the signal ratio in the repeat runs, with a control signal flat, not every such curve was filed as active; the % refers to the signal ratio;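 also: HeLa cells with beta-lactamase reporter driven by heat shock elements; series mostly up to about 63 µM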). The gist of the method: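 Following overnight attachment, HSE-bla HeLa cells received test compounds for 5 h at 37 C; beta-lactamase activity was then detected via FRET substrate fluorescence.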

Aromatase (Homo sapiens), sequence (P11511 whole entry, looked up): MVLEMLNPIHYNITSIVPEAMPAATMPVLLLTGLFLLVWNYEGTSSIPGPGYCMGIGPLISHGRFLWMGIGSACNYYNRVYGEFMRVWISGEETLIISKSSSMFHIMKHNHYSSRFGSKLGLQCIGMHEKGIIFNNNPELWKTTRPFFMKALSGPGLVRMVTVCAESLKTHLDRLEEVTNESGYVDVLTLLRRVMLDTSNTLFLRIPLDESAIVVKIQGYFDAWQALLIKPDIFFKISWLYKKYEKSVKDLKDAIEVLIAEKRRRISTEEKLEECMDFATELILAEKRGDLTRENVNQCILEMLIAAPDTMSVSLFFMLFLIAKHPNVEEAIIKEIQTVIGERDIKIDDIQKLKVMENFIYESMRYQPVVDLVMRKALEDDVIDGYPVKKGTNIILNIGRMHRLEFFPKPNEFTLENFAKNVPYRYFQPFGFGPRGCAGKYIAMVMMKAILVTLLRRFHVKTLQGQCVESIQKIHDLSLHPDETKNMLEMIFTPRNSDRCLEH
Aryl hydrocarbon receptor (Homo sapiens), sequence (P35869 whole entry, looked up): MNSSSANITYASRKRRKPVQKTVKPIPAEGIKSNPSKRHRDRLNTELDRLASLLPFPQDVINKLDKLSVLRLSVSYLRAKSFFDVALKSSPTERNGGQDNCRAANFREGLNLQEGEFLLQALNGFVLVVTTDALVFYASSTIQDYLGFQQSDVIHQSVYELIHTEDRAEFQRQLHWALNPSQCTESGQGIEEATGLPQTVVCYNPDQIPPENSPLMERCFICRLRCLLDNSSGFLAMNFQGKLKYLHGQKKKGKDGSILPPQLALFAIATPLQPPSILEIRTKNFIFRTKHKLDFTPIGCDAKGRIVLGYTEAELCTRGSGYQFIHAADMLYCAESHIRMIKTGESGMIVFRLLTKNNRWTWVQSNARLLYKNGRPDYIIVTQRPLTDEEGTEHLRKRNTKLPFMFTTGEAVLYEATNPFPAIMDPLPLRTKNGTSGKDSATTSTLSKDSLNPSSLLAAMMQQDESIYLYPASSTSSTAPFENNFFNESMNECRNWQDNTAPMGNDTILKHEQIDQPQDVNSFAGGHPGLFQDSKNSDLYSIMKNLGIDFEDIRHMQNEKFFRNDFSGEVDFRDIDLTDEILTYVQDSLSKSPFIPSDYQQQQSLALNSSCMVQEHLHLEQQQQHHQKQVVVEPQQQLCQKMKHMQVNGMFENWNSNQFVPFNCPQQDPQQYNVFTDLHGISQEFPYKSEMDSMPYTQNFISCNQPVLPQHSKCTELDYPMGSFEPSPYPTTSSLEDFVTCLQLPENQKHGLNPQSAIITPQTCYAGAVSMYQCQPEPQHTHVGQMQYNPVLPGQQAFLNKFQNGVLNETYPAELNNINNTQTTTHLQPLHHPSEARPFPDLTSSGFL
Estrogen receptor (Homo sapiens), sequence (P03372 whole entry, looked up): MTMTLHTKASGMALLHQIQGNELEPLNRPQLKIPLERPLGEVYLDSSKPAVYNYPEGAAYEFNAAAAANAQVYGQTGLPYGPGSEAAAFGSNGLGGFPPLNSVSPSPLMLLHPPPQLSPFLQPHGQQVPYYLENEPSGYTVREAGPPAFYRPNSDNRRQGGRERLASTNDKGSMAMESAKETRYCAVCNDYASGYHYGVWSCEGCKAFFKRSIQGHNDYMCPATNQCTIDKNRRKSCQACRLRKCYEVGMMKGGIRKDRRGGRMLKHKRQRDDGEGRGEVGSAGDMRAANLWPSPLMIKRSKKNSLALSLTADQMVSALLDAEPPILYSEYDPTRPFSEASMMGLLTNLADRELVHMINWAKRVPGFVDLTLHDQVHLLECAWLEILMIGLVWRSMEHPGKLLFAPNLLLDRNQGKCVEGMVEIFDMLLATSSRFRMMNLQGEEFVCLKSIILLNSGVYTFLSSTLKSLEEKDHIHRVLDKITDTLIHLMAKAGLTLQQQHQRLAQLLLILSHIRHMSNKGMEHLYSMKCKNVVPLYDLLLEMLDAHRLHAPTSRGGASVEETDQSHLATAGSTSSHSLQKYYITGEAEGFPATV
Peroxisome proliferator-activated receptor gamma (Homo sapiens), sequence (P37231 whole entry, looked up): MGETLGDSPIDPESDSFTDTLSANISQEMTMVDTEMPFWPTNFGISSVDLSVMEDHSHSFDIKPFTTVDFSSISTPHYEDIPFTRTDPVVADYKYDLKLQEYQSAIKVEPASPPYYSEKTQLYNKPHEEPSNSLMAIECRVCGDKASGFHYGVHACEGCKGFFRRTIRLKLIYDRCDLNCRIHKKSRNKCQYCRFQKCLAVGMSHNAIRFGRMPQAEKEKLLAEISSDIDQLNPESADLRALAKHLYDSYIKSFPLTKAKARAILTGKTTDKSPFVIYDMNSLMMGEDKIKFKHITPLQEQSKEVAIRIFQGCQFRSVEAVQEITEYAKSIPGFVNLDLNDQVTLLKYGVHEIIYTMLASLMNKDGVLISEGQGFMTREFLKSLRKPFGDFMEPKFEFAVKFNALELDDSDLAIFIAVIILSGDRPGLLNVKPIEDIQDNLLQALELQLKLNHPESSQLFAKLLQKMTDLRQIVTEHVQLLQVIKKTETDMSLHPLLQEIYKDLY

In the case of `On1nnc2ccccc21`, the Potency result (in assay [1]; in [2]; in assay [6]; in assay [7]; in the assay with Aromatase (Homo sapiens); in [9]) was “inactive” throughout. The Potency result in assay [10], in assay [12] and in [14] was “inactive” each time. Also, the result in [3], in [4], in assay [5], in assay [8], in assay [11] and in [13] was inactive. The call in assay [15] and in assay [16] was inactive.

For the compound `O=C(OCC1(COC(=O)c2cccnc2)CCCC(COC(=O)c2cccnc2)(COC(=O)c2cccnc2)C1O)c1cccnc1`, the Potency entry (in assay [1]; in assay [2]; in the assay with Aromatase (Homo sapiens); in assay [9]; in assay [18]; in assay [14]) was “inactive” in each case. Also, the call in [3], in assay [17], in [8], in assay [11], in assay [13] and in [15] was inactive. Also, the outcome in [16] was inactive.

For the compound `O=C1c2cccc3c2[C@H](CCC3)CN1[C@@H]1CN2CCC1CC2`, the Potency in [1] is 23.7 µM (active); in assay [2], 18.8 µM (active). The outcome in [3], in assay [17], in assay [5], in [11], in [13] and in assay [15] was inactive. The compound was called inactive in assay [16]. Besides, the Potency result (in assay [6]; in the assay with Aromatase (Homo sapiens); in [9]; in assay [18]; in [14]) was “inactive” each time.

With `CC(C)(C)OC(=O)c1ccc(O)cc1`, the Potency entry (in [1]; in assay [2]; with Aromatase (Homo sapiens); in [9]; in assay [10]; in assay [12]) was “inactive” each time. The compound was called inactive in assay [3], in assay [17], in assay [8], in assay [11], in [13] and in assay [15]. The compound was called inactive in assay [16] and in assay [19].

For `COc1ccc(C2CNC(=O)C2)cc1OC1CCCC1` (stereo unspecified), the Potency result (in [1]; in [2]; with Aromatase (Homo sapiens); in assay [9]; in assay [18]; in assay [10]) was “inactive” in each case. Moreover, the Potency entry in [12] and in [14] was “inactive” each time. Besides, the outcome in [3], in assay [17], in [8], in assay [11], in [13] and in assay [16] was inactive. Further, in assay [19], the compound was classed as inactive.

Take `N[C@@H](COP(=O)(O)O)C(=O)O`: the Potency result (in [1]; in [2]; in the assay with Aromatase (Homo sapiens); in assay [9]; in assay [18]; in assay [10]) was “inactive” in each case. Moreover, the Potency result in assay [12] and in assay [14] was “inactive” throughout. Besides, the compound was called inactive in assay [3], in assay [17], in assay [8], in assay [11] and in [16].

Regarding `CCCOC(OCCC)OCCC`, the Potency entry (in assay [1]; in assay [2]; in the assay with Aromatase (Homo sapiens); in assay [9]; in [18]; in assay [12]) was “inactive” throughout. Also, in assay [14], the Potency entry was “inactive”. Also, the compound was called inactive in [3], in assay [17], in assay [8], in assay [11] and in [16].

Consider `BrCc1cccc(Oc2ccccc2)c1`, for which the Potency result (in assay [1]; in [2]; with Aromatase (Homo sapiens); in assay [9]; in assay [18]; in assay [12]) was “inactive” throughout. For the same compound, the compound was called inactive in assay [3], in assay [17], in assay [8], in assay [11], in assay [15] and in [16]. Further, the compound was called inactive in assay [19].

Consider `O=C(O)c1cc(Br)c(O)c(Br)c1`, for which the Potency entry (in [1]; in assay [2]; with Aromatase (Homo sapiens); in assay [9]; in assay [10]; in [12]) was “inactive” each time. In addition, the Potency result in [14] was “inactive”. Besides, the outcome in assay [3], in assay [17], in assay [8], in [11], in assay [13] and in [15] was inactive. Also, the result in assay [16] and in assay [19] was inactive.
